Only some compounds are listed: those with a hit (about 8.9% of all), similar ones and a draw of the others.
KB-V1 cytotox: qHTS assay for MDR1-selective chemotherapeutics: Primary screen using the drug-selected MDR subline cells KB-V1; KB-V1 MDR cells viability, CellTiter-Glo, 72 h; Potency, µM (doses to about 46.1 µM), usual class: cytotoxic; actives 3.4% (n = 400,000); also: potency is read from the fitted curve at half-maximal effect; % is scaled to controls: 0 for no effect and ±100 for the full control effect; nearly all actives have a fitted effect of over 60% in size
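Luminescent ATP read-out (CellTiter-Glo, 10 min) measures survival of drug-selected KB-V1 MDR cells after 72 h, 37 degrees C compound exposure. Medium: phenol-red-free DMEM, 10% FBS. Values from fitted concentration-response curves.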
KB-3-1 cytotox: qHTS assay for MDR1-selective chemotherapeutics: Primary screen using the parental adenocarcinoma cell KB-3-1. KB-3-1 viability, CellTiter-Glo ATP luminescence, 72 h. Potency, µM (titrated, usually from 46.1 µM), hits mostly cytotoxic. actives 1.4% (n = 400,000); also: potency is read from the fitted curve at half-maximal effect; % is scaled to controls: 0 for no effect and ±100 for the full control effect; nearly all actives have a fitted effect of over 60% in size
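Parental KB-3-1 viability, qHTS format: 72 h compound exposure, 37 °C; CellTiter-Glo; media-only wells and DMSO plates as controls; concentration-effect fits on corrected data.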
D3 ag: qHTS of D3 Dopamine Receptor Agonist: qHTS. D(3) dopamine receptor (Homo sapiens), P35462. D3R DiscoveRx beta-arrestin cells, luminescence, 90 min. max activation, %. actives 0.58% (n = 410,000); in the data active = max activation above about 30%; also: 0% is about no effect
Target sequence (P35462 whole entry, looked up): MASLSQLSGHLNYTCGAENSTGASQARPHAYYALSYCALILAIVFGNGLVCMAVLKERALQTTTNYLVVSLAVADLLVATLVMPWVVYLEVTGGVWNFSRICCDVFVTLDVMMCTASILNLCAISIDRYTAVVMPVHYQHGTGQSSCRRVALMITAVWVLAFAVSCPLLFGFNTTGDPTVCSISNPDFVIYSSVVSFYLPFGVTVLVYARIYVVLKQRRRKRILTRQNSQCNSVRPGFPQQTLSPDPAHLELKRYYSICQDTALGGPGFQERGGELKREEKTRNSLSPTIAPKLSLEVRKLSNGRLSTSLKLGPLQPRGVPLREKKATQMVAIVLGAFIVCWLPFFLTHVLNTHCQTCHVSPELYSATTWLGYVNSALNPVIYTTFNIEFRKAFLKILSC
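Agonist-mode cell screen: cells plated at 1500/well and incubated overnight at 37 °C, then exposed to library compounds for 90 min at 37 °C. Detection reagent was added for 30–60 min at room temperature, and luminescence was read.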
MCF10A rerep: A quantitative high throughput screen for small molecules that induce DNA re-replication in MCF 10a normal breast cells; MCF 10A DNA re-replication, Hoechst nuclear intensity, 48 h; Potency, µM (top dose mostly 46.1 µM), without a hit: at the top dose activity, positive = re-replication, most hits filed as activators; actives 2.9% (n = 350,000); AID 624296, 2012; also: potency is read from the fitted curve at half-maximal effect; % of control where 0% means no effect; nearly all actives have a fitted effect of over 50% in size
SW480 rereplic: A quantitative high throughput screen for small molecules that induce DNA re-replication in SW480 colon adenocarcinoma cells; SW480 DNA re-replication, Hoechst DNA content imaging, 48 h; Potency, µM (doses to about 46.1 µM), for inactives: at the top dose re-replication activation, most hits filed as activators; actives 1.8% (n = 340,000); AID 624297, 2012; also: potency is read from the fitted curve at half-maximal effect; % of control where 0% means no effect; nearly all actives have a fitted effect of over 55% in size
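Per well, 250 cells were exposed to pinned compound for 48 hr. Nuclear DNA was visualised with Hoechst (40 min, 37 C) and total object intensity recorded by fluorescence scanning.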
D3 antag: qHTS of D3 Dopamine Receptor Antagonist: qHTS. D(3) dopamine receptor (Homo sapiens), P35462. D3R cells, DiscoveRx beta-arrestin luminescence, antagonist mode; stronger effect = lower value. max response, negative = inhibition, %. actives 2.5% (n = 360,000). AID 652054, 2013; in the data active = max response below about -50%; inconclusive = no clear call, values can overlap the other calls; also: % is scaled to controls: 0 for no effect and ±100 for the full control effect
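Cells plated overnight at 1500 cells/well, then exposed to library compounds with dopamine controls for 90 minutes at 37 degrees C. DiscoveRx reagent added for 30–60 minutes at room temperature; luminescence read, quantitative HTS format.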
Numbers without * were called inactive; i = inactive; ? = inconclusive; . = not tested or not shown; ! = repeats disagree; [ ] = another dose, or the depositor's remark. Unless noted, calls follow the shape of the dose curve; as a rule, active = well fitted curve in the direction sought with a large enough effect; inconclusive = small, poorly fitted or top-dose-only effect, or another doubt; inactive = no such curve, though single readings can be large; an effect the other way counts as inactive or inconclusive.

SMILES	KB-V1 cytotox	KB-3-1 cytotox	D3 ag	MCF10A rerep	SW480 rereplic	D3 antag
COc1ccc(C(O)C(CN2CCOCC2)c2ccccc2)cc1F (centres undefined)	i	i	-6.2	?	-5.6%	-16.5
CCOC(=O)c1cc(-c2ccccc2)n(CC(=O)Nc2ccc(OC)cc2OC)c1C	i	i	-15.5	.	.	.
Cc1cc(S(=O)(=O)N2CCN(c3ccccc3F)CC2)ccc1-n1cnnn1	20.6µM*	?	2.3	8.4%	0.6%	0.4
CC1Cc2ccccc2N1C(=O)CSc1nnc2c(n1)[nH]c1ccc(F)cc12 (centres undefined)	?	i	-2.6	-14.3%	-8.5%[9.22 µM]	-67.7*
COc1ccc(CCN2C(=O)c3cccc4cccc(c34)C2=O)cc1OC	i	i	5.7	7.5%	-2.1%	17.7
COc1ccc(NC(=O)c2cc(S(=O)(=O)Nc3ccc(OC)cc3)cs2)cc1	20.6µM*	i	-8.5	3.2%	-13.1%	-11.5
CCc1ccc(OCC2c3cc(OC)c(OC)cc3CCN2C(=O)COc2ccccc2)cc1 (centres undefined)	i	i	-15.7	.	.	.
COc1ccc(C(=O)c2c(N)c(C(=O)Nc3cccc(OC)c3)c3ccccn23)cc1	i	i	-3.1	.	.	.
CCCCCCCCCc1nc2sc3c(c2c(=O)n1NC(=O)c1ccc([N+](=O)[O-])cc1)CC(C)(C)OC3	?	i	4.6	6.51µM*	9.2%	12.9
CCCCCCCCCCCCCCCC(=O)OC[C@@H](COP(=O)([O-])OCC[N+](C)(C)C)OC(=O)CCCCCCCCCCCCCCC	.	.	1.5	.	.	.
CCCCNC(=S)Nc1ccc(Oc2ccccc2)cc1	i	i	4.8	-0.5%	-3.6%	0.1
COC(=O)CSC1=C(C#N)C(c2ccc(C)o2)CC(=O)N1 (centres undefined)	?	18.4µM*	-3.4	?	5.8µM*	-9.5
Cc1cnc(CNC(=O)c2ccc3oc(C(C)C)nc3c2)[nH]1	?	i	-17.5	-12.0%	-26.1%	?
O=c1c2c(-c3cccs3)csc2ncn1/N=C/c1ccc(OC(F)F)cc1	14.6µM*	i	-23.6	-1.0%	-1.3%	?
CC(C)(C)OC(=O)N1CCC(c2c(C(=O)N3CCN(c4ccccc4F)CC3)cnn2-c2ccccc2Cl)CC1	i	i	0.4	.	.	.
O=C(NCc1ccco1)c1ccc2c(c1)N(Cc1ccccc1)C(=O)c1ccccc1S2(=O)=O	.	.	0.4	.	.	.
COC(=O)CSc1nc2ccc(NC(=O)c3ccccc3C(=O)N3CCOCC3)cc2s1	?	i	2.5	1.1%	-3.9%	4.8
CCCCNc1c(-c2ccc(OC)c(SC(C)CC)c2)nc2ccc(C)cn12 (centres undefined)	18.4µM*!	?	12.8	?	12.8%[9.22 µM]	-13.9
O=C(NCc1ccccc1)c1[nH]c(C(F)(F)F)nc1-c1ccccc1	i	i	65.1*	.	.	-24.3
O=C(ONC(=O)C1CCCCC1C(=O)NOC(=O)c1ccccc1)c1ccccc1 (centres undefined)	i	i	82.0*	-35.9%	-2.7%	145.2
COc1ccc(CCNCC(O)COc2ccc(OC)cc2C(C)(C)C)cc1 (centres undefined)	i	i	-4.9	?	23.1µM*	-2.1
CCCCN(CC)C(=O)C1CCCN(c2ncnc3c2nc2n3CCCCC2)C1 (centres undefined)	i	i	-5.1	.	.	.
Cn1nccc1C(=O)NC1CCN(Cc2ccccc2)CC1	?	i	-23.2	9.4%	-2.4%	-79.7*
NNC(=O)c1cc2sccc2s1	?	?	-13.1	3.66µM*	13µM*	?
O=C(NCCc1ccccc1)c1[nH]c(C(F)(F)F)nc1-c1ccccc1	i	i	7.7	.	.	10.4
SMILES	KB-V1 cytotox	KB-3-1 cytotox	D3 ag	MCF10A rerep	SW480 rereplic	D3 antag
O=S(=O)(c1ccc(Oc2ccc3c(c2)OCO3)c(S(=O)(=O)N2CCOCC2)c1)N1CCOCC1	i	i	.	.	.	.
Cc1cc(O)ccc1Nc1nc2ccccc2nc1Nc1ccc(O)cc1C	i	i	2.2	18.4µM*	?	-23.9
CO[C@H]1C[C@H](O[C@H]2[C@H](C)O[C@@H](O[C@@H]3/C(C)=C/C[C@@H]4C[C@@H](C[C@]5(C=C[C@H](C)[C@@H](C6CCCCC6)O5)O4)OC(=O)[C@@H]4C=C(C)[C@@H](O)[C@H]5OC/C(=C\C=C\[C@@H]3C)[C@]54O)C[C@@H]2OC)O[C@@H](C)[C@@H]1O	.	.	1.8	.	.	.
COCCNC(=O)CSc1cc(-c2ccccc2)c2ccc(OC)cc2n1	?	?	-12.3	?	0.9%	-24.5
Cn1c(=O)c2c(ncn2CC(=O)Nc2nc(-c3ccccc3Cl)cs2)n(C)c1=O	20.6µM*	?	32.3*	14.0%	5.2%	16.2
COc1cc(C(=O)NCC(c2ccc3c(c2)OCO3)N2CCN(C)CC2)cc(OC)c1OC (centres undefined)	.	.	-9.4	.	.	.
Cc1ccc(-n2nc3c(N4CCC(C(=O)NCCc5ccccc5C)CC4)nnc(C)c3c2C)cc1	?	?	-16.0	23.1µM*	9.5%	-22.4
Cc1c(Cl)c([N+](=O)[O-])nn1CCCC(=O)N1CCN(c2ccccc2)CC1	i	i	-2.6	-0.2%	-2.6%	?
Cn1c(=O)c2nc(NCc3ccccc3)cnc2n(C)c1=O	18.4µM*	i	1.2	0.4%	0.8%	19.3
O=C(Nc1cccc(Cl)c1)Nc1nc(-c2ccccc2)cs1	i	i	12.5	0.82µM*	6.0%	12.8
CCOC(=O)c1ccc(NC(=O)CN2CCN(C(=O)c3ccco3)CC2)cc1	?	i	35.9*	13.2%	9.6%	14.7
Cc1cc2c(cc1C)N[C@]1(C[C@H]3CCCC(=O)N4CC[C@@H](C1)[C@@H]34)C(=NC1CCCCC1)N2	i	i	.	.	.	.
CCc1cccc(NC(=O)c2cn3c4c(ccc(Cl)c4c2=O)OC(C)C3)c1 (centres undefined)	i	i	-9.6	.	.	.
O=C(NCC1CCN(Cc2cccc(Cl)c2)CC1)Nc1ccc(Cl)cc1	?	i	-5.0	22.1%	17.8%	-60.7*
CC(C)c1ccc(N2C(=O)CSC23C(=O)N(Cc2ccccc2)c2ccccc23)cc1 (centres undefined)	11.6µM*	?	-11.1	.	.	.
O=C(NN=Cc1cc([N+](=O)[O-])ccc1O)c1cccc2ccccc12	?	?	0.5	-0.2%	?	-23.7
O=c1oc2ccc3ccccc3c2cc1-c1nnc(Nc2ccc(Cl)cc2Cl)s1	i	i	5.7	.	.	.
O=C1CCCc2cc(S(=O)(=O)N3CCCC(C(=O)NCc4ccc(Cl)cc4)C3)ccc2N1 (centres undefined)	i	?	1.7	.	.	.
Cn1cc(Cl)c(-c2n[nH]c(=S)n2-c2ccc(F)cc2)n1	i	i	-1.0	1.9%	-4.1%	13.8
COc1cc2c(cc1OC)C(COc1ccccc1OC)N(C(=O)COc1ccc(Cl)cc1)CC2 (centres undefined)	20.6µM*	i	4.7	.	.	.

From PubChem BioAssay
